# Source: PubChem BioAssay
# Only a selection was taken, and hits are over-represented in it overall.
# IDE exosite inh = exo-site inhibitors of human insulin-degrading enzyme; purified IDE, FL-6b probe fluorescence polarization; stronger effect = lower value; P14735; z-score at 20 µM; 6.3% of 17,000 active;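 active = z-score of -3 or lower, meaning strong loss of probe binding signal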;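 note: His-tagged human IDE residues 42-1019 made in E. coli with 30 nM FL-6b probe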
# Target sequence (P14735 42-1019 limits assumed): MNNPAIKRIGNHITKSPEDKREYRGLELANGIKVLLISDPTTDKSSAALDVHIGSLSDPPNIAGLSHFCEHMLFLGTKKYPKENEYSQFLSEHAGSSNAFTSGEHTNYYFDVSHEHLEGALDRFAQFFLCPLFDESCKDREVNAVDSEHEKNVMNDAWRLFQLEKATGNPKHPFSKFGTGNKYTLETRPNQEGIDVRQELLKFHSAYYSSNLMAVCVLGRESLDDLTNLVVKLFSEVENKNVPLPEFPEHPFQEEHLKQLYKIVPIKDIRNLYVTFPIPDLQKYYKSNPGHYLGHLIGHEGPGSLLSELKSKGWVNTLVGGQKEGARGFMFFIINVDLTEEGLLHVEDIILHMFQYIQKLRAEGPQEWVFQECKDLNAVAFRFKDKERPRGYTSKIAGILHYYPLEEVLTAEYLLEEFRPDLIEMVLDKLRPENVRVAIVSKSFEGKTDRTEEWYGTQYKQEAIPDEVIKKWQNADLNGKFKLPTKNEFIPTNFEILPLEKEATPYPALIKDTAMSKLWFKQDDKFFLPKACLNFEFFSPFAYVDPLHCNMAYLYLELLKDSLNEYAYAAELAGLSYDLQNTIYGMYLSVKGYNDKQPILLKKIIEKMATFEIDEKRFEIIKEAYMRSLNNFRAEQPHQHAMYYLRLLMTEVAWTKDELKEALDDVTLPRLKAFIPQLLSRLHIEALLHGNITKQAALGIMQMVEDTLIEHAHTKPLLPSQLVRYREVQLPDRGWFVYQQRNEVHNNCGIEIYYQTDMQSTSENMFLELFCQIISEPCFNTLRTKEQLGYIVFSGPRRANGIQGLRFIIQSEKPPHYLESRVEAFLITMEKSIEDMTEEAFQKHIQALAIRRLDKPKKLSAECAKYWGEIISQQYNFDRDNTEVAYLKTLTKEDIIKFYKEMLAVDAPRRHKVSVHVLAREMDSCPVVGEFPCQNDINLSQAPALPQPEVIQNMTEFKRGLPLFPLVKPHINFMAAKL
# An asterisk follows results filed as active.
SMILES,IDE exosite inh
COCC#Cc1ccc([C@@H]2[C@H]3CN(C(=O)Nc4cc(F)ccc4F)CCCCN3[C@H]2CO)cc1,4.3
COc1ccc2c3c([nH]c2c1)[C@@H](CO)N(C(C)=O)CC31CCN(C(=O)Nc2ccc(F)cc2F)CC1,1.1
O=C(CC1CC1)N1CC(=O)N2[C@H](CO)[C@H](c3ccc(C#Cc4cccc(F)c4)cc3)[C@H]2C1,-3.9*
Cc1cccc(-c2ccc([C@@H]3[C@H](CO)N4C(=O)CN(C(=O)c5cccnc5)C[C@@H]34)cc2)c1,-6.3*
CCCNC(=O)Nc1ccc2c(c1)OC[C@H](C)N(C(=O)C1CCOCC1)C[C@H](C)[C@H](OC)CN(C)C2=O,-1.6
Cc1cccc(-c2ccc([C@@H]3[C@@H](CO)N4C(=O)CN(C(=O)NC5CCCCC5)C[C@H]34)cc2)c1,-12*
CCS(=O)(=O)N1CCCCN2[C@H](CO)[C@H](c3ccc(C#Cc4ccccc4OC)cc3)[C@@H]2C1,-8.2*
C[C@@H]1CCCCO[C@H](CN(C)Cc2ccncc2)[C@H](C)CN([C@@H](C)CO)C(=O)c2cc(NC(=O)Cc3ccccc3)ccc2O1,-0.043
O=C(Nc1ccc(F)cc1)N1CC(=O)N2[C@H](CO)[C@H](c3ccc(C#Cc4ccc(F)cc4)cc3)[C@@H]2C1,-0.45
C[C@@H]1CN([C@H](C)CO)C(=O)c2cc(NC(=O)Nc3cccc4ccccc34)ccc2O[C@@H](C)CCCCO[C@H]1CN(C)S(=O)(=O)c1cn(C)cn1,-1.4
C(=C\c1ccc(C2[C@H]3CNC[C@@H]2N3Cc2cncnc2)cc1)/c1ccccc1 (some centres not stated),0.52
C/C=C/c1ccc([C@H]2[C@@H](CO)N(C(=O)COC)[C@@H]2CNC(=O)CC)cc1,3.7
COCC(=O)N1[C@H](C#N)[C@@H](c2ccccc2-c2cccc(F)c2)[C@H]1CO,2.9
O=C(c1ccc2c(c1)OCO2)N1C[C@@H]2N[C@H](C1)C2c1ccc(/C=C/c2ccccc2)cc1 (some centres not stated),-0.41
COCC(=O)N1CC(=O)N2[C@@H](CO)[C@H](c3ccc(C#Cc4cccc(OC)c4)cc3)[C@@H]2C1,-5*
CC(=O)NC[C@@H]1[C@@H](c2ccc(-c3cccc(F)c3)cc2)[C@H](CO)N1C(C)=O,-0.084
COc1ccc(S(=O)(=O)N2CCCCN3[C@@H](CO)[C@H](c4ccc(C#CCC(C)C)cc4)[C@@H]3C2)cc1,6.3
CCCNC(=O)C[C@@H]1CC[C@H]2[C@H](COc3ccc(NC(=O)CC)cc3C(=O)N2C)O1,0.3
O=C(C[C@H]1CC[C@H]2NC[C@H](O)COC[C@@H]2O1)Nc1nccs1,0.68
C/C=C/c1ccc([C@H]2[C@H](CO)N3C(=O)CN(C(=O)c4ccc(F)cc4)C[C@@H]23)cc1,2.4
CC(=O)N(C[C@H]1N[C@H](CO)[C@@H]1c1ccc(-c2cccc(F)c2)cc1)C1CCCC1,4
O=C(CN1CCOCC1)N1CCCCN2[C@H](CO)[C@@H](c3ccc(-c4ccccc4F)cc3)[C@H]2C1,1.6
CN1C(=O)c2cc(NC(=O)c3ccc(F)c(F)c3)ccc2OC[C@H]2O[C@@H](CC(=O)Nc3ccc4c(c3)COC4)CC[C@@H]21,0.86
C/C=C/c1ccc([C@@H]2[C@@H](CO)N(C(=O)C3CC3)[C@H]2CN(C)C(=O)C2CC2)cc1,3.6
O=C(Nc1cccc(Cl)c1)N1C[C@H]2[C@@H](c3ccccc31)[C@@H](CO)N2Cc1cccnc1,3.3
SMILES,IDE exosite inh
COc1ccc2c3c([nH]c2c1)[C@@H](CO)N(Cc1ccccc1Cl)CC31CN(C(=O)C2CC2)C1,-3
C[C@H]1CN([C@@H](C)CO)C(=O)c2cc(/C=C/c3ccccc3)cnc2O[C@H]1CN(C)S(=O)(=O)c1ccccc1F,0.065
Cc1ccc(-c2ccccc2[C@@H]2[C@H](C#N)N(C(=O)c3cccc(F)c3)[C@H]2CO)cc1,0.43
COCC(=O)N1CC(=O)N2[C@H](CO)[C@H](c3ccc(C#CC4CCCCC4)cc3)[C@@H]2C1,1.8
O=C(c1ccc(F)cc1)N1CC(=O)N2[C@@H](CO)[C@H](c3ccc(/C=C/c4ccccc4)cc3)[C@@H]2C1,-5.3*
O=C(C1CCC1)N1CC(=O)N2[C@H](CO)[C@H](c3ccc(-c4cccnc4)cc3)[C@H]2C1,-2.1
COc1ccc(-c2ccccc2[C@H]2[C@@H](C#N)N(C(=O)C3CC3)[C@H]2CO)cc1,3
CN1CCCCN2[C@@H](CO)[C@H](c3ccc(Br)cc3)[C@@H]2C1,1.7
COc1ccc(NC(=O)N2CC(=O)N3[C@H](C2)[C@@H](c2ccc(-c4ccccc4)cc2)[C@@H]3CO)cc1,2.7
Cn1cnc(S(=O)(=O)N[C@@H]2CC[C@@H](CC(=O)NCC3CCCCC3)O[C@@H]2CO)c1,0.53
CCCNC(=O)N1CC2(CCN(C(=O)Cc3cccnc3)CC2)c2c([nH]c3cc(OC)ccc23)[C@H]1CO,-1.2
C/C=C/c1ccc(C2[C@H]3CNC[C@@H]2N3S(C)(=O)=O)cc1 (some centres not stated),-0.18
Cc1ccccc1-c1ccc([C@H]2[C@H]3CN(C(=O)c4ccc(F)cc4)CC(=O)N3[C@H]2CO)cc1,-4.3*
CO[C@@H]1CN(C)C(=O)c2cc(NC(=O)c3cnccn3)ccc2OC[C@H](C)NC[C@@H]1C,-0.39
Cc1ccccc1-c1ccc(C2[C@H]3CNC[C@@H]2N3C(=O)Nc2ccc(F)cc2)cc1 (some centres not stated),-0.67
